According to PubChem BioAssay AID651814 (National Center for Advancing Translational Sciences (NCATS), 2012):
Screen size: about 2,100 compounds; about 590 (28%) were called active. Not shown: some 42% with an inconclusive outcome. This is one part of the list. Values without a mark were called inactive. Calls follow the shape of the dose curve; as a rule, active = well fitted inhibition curve with a large enough effect; inconclusive = small, poorly fitted or top-dose-only effect; inactive = flat fitted curve, though single readings scatter.

target: DNA dC->dU-editing enzyme APOBEC-3F (Homo sapiens) (UniProt Q8IUX4); experiment: qHTS for inhibitors of Vif-A3F interactions: Cherry picks; conditions: HeLa A3F-eYFP + Vif (tagged APOBEC3F with the HIV-1 protein that degrades it), eYFP fluorescence, 24 h; also: nearly all actives have a fitted effect of over 70% in size;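 as to max response: % of control where 0% means no effect; active compounds raise eYFP fluorescence by blocking Vif-driven A3F loss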
Sequence (Q8IUX4 whole entry, looked up): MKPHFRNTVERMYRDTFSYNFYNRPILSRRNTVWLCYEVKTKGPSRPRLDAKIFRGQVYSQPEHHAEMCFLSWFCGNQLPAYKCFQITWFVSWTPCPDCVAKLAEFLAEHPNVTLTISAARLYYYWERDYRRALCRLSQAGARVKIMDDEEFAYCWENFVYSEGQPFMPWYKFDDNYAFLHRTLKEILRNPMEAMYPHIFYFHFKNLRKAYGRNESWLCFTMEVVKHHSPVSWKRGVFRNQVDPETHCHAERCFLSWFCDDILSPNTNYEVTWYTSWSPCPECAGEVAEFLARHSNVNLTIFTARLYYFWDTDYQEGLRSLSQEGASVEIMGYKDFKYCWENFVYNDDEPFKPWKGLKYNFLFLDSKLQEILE
Method in brief: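 Read-out: yellow fluorescence (ex 488 nm, em 500-530 nm) by laser-scanning cytometer after 24 h compound exposure, several concentrations, at 37 deg C. Cells: HeLa line stably co-expressing Vif and C-terminally eYFP-tagged A3F; MG132 served as positive control.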
Potency is read from the fitted curve at half-maximal effect.

Structure (SMILES) | max response | Potency
CCn1c(O)c(/C=N/N=C/c2ccc(OC)cc2)c2cc(C3=NNC(=O)CC3)ccc21 |  | 6.51 µM (active)
Cc1ccc(O)c(Nc2c3ccccc3nc3ccccc23)c1 | -0.294% | 
O=C1/C(=C\c2ccc(O)c(O)c2)SC(=S)N1Cc1ccccc1 | -22.4% | 
CCOc1c(Cl)cc(/C=N/NC(N)=S)cc1OC | -28.8% | 
C/C(=N/Nc1ccc([N+](=O)[O-])cc1)c1c[nH]c2ccccc12 |  | 9.2 µM (active)
CN1C2CCC1/C(=C/c1cccn1C)C(=O)/C2=C\c1cccn1C |  | 16.4 µM (active)
COc1ccc(OC)c(Nc2nc(-c3ccncc3)nc3ccccc23)c1 | -10.6% | 
Cc1cccc2cc3c(N)c(C(=O)N4CCOCC4)sc3nc12 |  | 7.31 µM (active)
O=S(=O)(Nc1cccc2ncccc12)c1cccs1 | -3.96% | 
C[n+]1ccc(/C=C/c2c[nH]c3ccccc23)cc1 |  | 9.2 µM (active)
CCC(=O)Nc1ccccc1-c1nc2ccccc2n(C(C)C(=O)Nc2ccc(OC)cc2)c1=O (stereo unspecified) |  | 11.6 µM (active)
CCN(CC)c1ccc2cc(-c3nc4ccccc4n3C)c(=O)oc2c1 |  | 4.11 µM (active)
COc1ccccc1CNC(=O)c1ccc2nc3[nH]c4ccccc4c3nc2c1 | -25.8% | 
Cc1cccc2cc3c(N)c(C(=O)N4CCc5ccccc54)sc3nc12 |  | 6.51 µM (active)
N#CC1=C(N)C(C#N)(C#N)[C@H](c2c(F)cccc2F)[C@H]2CC3(CC=C12)OCCO3 |  | 20.6 µM (active)
CN1C(=O)C(O)(C2COC(C)(C)CC2=O)c2cc(Br)ccc21 (stereo unspecified) | -0.16% | 
CCCCCCn1c(=O)[nH]c2nc3cc(N)ccc3nc2c1=O | -0.0141% | 
C=CCSc1nc2sc3c(c2c(=O)n1CC)CCC3 | -3.63% | 
O=C(NC1C/C(=N/O)c2cc3c(cc21)OCO3)C(F)(F)F (stereo unspecified) | 0.0424% | 

Structure (SMILES) | max response | Potency
Cn1nnc2c[n+](CC(=O)c3ccc(Cl)cc3)cc(Br)c21 |  | 17.7 µM (active)
CN(C)c1ccc(/C=C(/C#N)C(=O)Nc2nc3c(s2)CCN(Cc2ccccc2)C3)cc1 |  | 0.704 µM (active)
COc1ccc(N2C(=O)NC3CC2(C)Oc2ccccc23)cc1OC (stereo unspecified) | -29.4% | 
COc1ccc(C(=O)C(C)[n+]2ccc(C)c3ccccc32)cc1[N+](=O)[O-] (stereo unspecified) | 1.15% | 
Cc1nc2cc(NC(=O)CSc3nc4c(C)cccc4cc3C#N)ccc2s1 |  | 11.6 µM (active)
CC(C)n1c(O)c(N=Nc2ccc(Cl)nn2)c2ccccc21 |  | 20.6 µM (active)
O=C(Nc1cc(Cl)cc2c1-c1ccc(Cl)cc1C2O)C(Cl)Cl (stereo unspecified) | -15.3% | 
COc1cc(OC)c(/C=C/c2ccnc3ccccc23)c(OC)c1 |  | 14.6 µM (active)
CCOC(=O)c1ccc(NC(=O)Cn2ncc(Cl)c(Cl)c2=O)cc1 | -29.1% | 
COc1cc(N2CCCC2)c(OC)cc1/C=C1/NC(=S)NC1=O |  | 3.53 µM (active)
CCCOc1ccc(N)cc1N | 4.36% | 
COc1cc(/C=C2\SC(=S)N(NC(=O)c3ccccc3OC)C2=O)ccc1O | -7.76% | 
Cc1ccc2c(/C=C/c3ccc(N(C)C)cc3)ccnc2c1 |  | 18.4 µM (active)
COc1cc(C2C(C#N)=C(N)Oc3cc(O)ccc32)cc2c1OCO2 (stereo unspecified) | -28.2% | 
CN(C)CCNc1ccc2ncn3c4ccc(O)cc4c(=O)c1c23 |  | 20.6 µM (active)
N#C/C(=C\c1ccc(N2CCOCC2)o1)C(=O)NC1CCCCC1 |  | 15.8 µM (active)
CCCOc1ccccc1C1CC(=O)Nc2cc3c(cc21)OCO3 (stereo unspecified) | -14.8% | 
c1ccc2c(c1)nc(NCC1CCCO1)c1nnnn12 (stereo unspecified) | -11.8% | 
Oc1ccc(C2=NNC(=NCc3ccc4c(c3)OCO4)SC2)c(O)c1 | -25% | 

Structure (SMILES) | max response | Potency
O=C(CSc1nc2ccccc2s1)c1cc2ccccc2o1 | -2.01% | 
CCCCCCc1cc2cc(-c3nnc(-c4ccccc4O)o3)c(=O)oc2cc1O | 6.08% | 
CN(C)c1ccc(C=C2SC(=S)N(Cc3ccco3)C2=O)cc1 |  | 4.98 µM (active)
Cc1cc(C(F)(F)F)c2c(N)c(C(=O)Nc3cc(C)on3)sc2n1 | -20.9% | 
C=CCN1C(=O)c2ccc(C(=O)N(CC(C)C)c3c(N)n(CCCC)c(=O)[nH]c3=O)cc2C1=O | 4.71% | 
CCOC(=O)c1c(-c2ccc(OC)cc2)csc1/N=C/C1C(=O)CCCC1=O | -2.18% | 
Cn1c(/C=C/c2ccc([N+](=O)[O-])o2)nc2ccccc2c1=O |  | 16.4 µM (active)
CCOC(=O)N1CCc2c(sc3c2C(=O)NC(c2ccc(N(C)C)cc2)N3)C1 (stereo unspecified) |  | 20.6 µM (active)
CC(=O)c1cccc(NC(=O)/C=C/c2ccc([N+](=O)[O-])s2)c1 |  | 5.17 µM (active)
COc1cc(/C=N/Nc2cc(C)nc(NS(=O)(=O)c3ccccc3)n2)ccc1O | 2.36% | 
COc1ccc(C(=O)c2sc3nc4c(c(C(F)(F)F)c3c2N)CN(C(C)=O)CC4)cc1OC |  | 23.1 µM (active)
CCN(C)c1ccc(/C=C/c2ccnc3ccccc23)cc1 |  | 13 µM (active)
COC(=O)c1cc(NC(=O)c2ccccc2)c(=O)oc1/C=C/Nc1ccc(Oc2ccccc2)cc1 | -22% | 
C[n+]1ccc(/C=C/c2c[nH]c3ccc(F)cc23)cc1 |  | 16.4 µM (active)
COc1cc(-c2nc3ccc(C)cn3c2NCc2ccccc2)ccc1SC1CCCCC1 | -8.35% | 
Fc1ccc(CNc2nc3ccccc3n3nnnc23)cc1 |  | 23.1 µM (active)
N#C/C(=C\c1ccccc1[N+](=O)[O-])C(=O)NCc1ccccc1 | -6.74% | 
O=[N+]([O-])c1ccc(/C=C/C2=NN(c3ccccc3)C(c3ccco3)C2)o1 (stereo unspecified) |  | 2.59 µM (active)
